Laboratory results published in publication PMC5540273 (PLoS ONE, 2017).

Key:
Conditions in all cases: concentration: 1 μM, replicates: in singlicate; n = 1
[1] = test system: T1, AMPK-alpha1
T1 construct: gene PRKAA1

[2] = test system: T2, AMPK-alpha2
T2 construct: gene PRKAA2

[3] = test system: ANKK1
[4] = test system: T3, ARK5
T3 construct: gene NUAK1

[5] = test system: T4, ASK1
T4 construct: gene MAP3K5

[6] = test system: T5, ASK2
T5 construct: gene MAP3K6

[7] = test system: AURKA
[8] = test system: AURKB
[9] = test system: AURKC
[10] = test system: AXL
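Note: KINOMEscan kinase panel screen.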

SMILES	%Inh [1] [%]	%Inh [2] [%]	%Inh [3] [%]	%Inh [4] [%]	%Inh [5] [%]	%Inh [6] [%]	%Inh [7] [%]	%Inh [8] [%]	%Inh [9] [%]	%Inh [10] [%]
O=C(Nc1n[nH]c2nc(-c3cccs3)c(Br)cc12)C1CCCC1 [SB-743341]	29	40	35	0	0	12	17	27	10	0
Cc1ccc(-c2nc(Nc3ccncc3)c3ccccc3n2)s1 [GSK189015]	0	20	65	17	1	11	0	0	24	20
CC[C@@H]1CO[C@H](C(=O)Nc2ccccc2)CN1c1cc(-c2ccc3c(N)n[nH]c3c2)nc(NC)n1 [GSK2376236]	0	1	0	14	4	0		0	48	0
O=c1cc(N2CCOCC2)nc2n(Cc3ccccc3F)ccn12 [GSK2297428]	0	0	9	0	0	0	0	13	0	0
COC(=O)C(NC(=O)NC1CCN(c2ccnc(Nc3ccc(F)cc3)n2)C1)c1ccccc1 (stereo not shown) [GSK1379712]	0	12	10	8	20	2	5	0	32	0
